{"source": "the OligoGym collection"}
{"target": "CBWD1", "assay": "pooled miR-30 sensor sort-seq; sequence = guide strand", "details": "shRNA"}
{"sequence": "TTCTTCTGGAACCAGGTCTGTT", "sensor-assay potency score (higher = more potent)": -0.933}
{"sequence": "AAGCAACTTGTCTAGTAGCTTC", "sensor-assay potency score (higher = more potent)": -0.327}
{"sequence": "TACATCTTCTTCTGGAACCAGG", "sensor-assay potency score (higher = more potent)": -0.734}
{"target": "CBWD2", "assay": "pooled miR-30 sensor sort-seq; sequence = guide strand", "details": "shRNA"}
{"sequence": "TTTATGGATCTAATTGTCGCTC", "sensor-assay potency score (higher = more potent)": -0.0827}
{"sequence": "TTATGGATCTAATTGTCGCTCT", "sensor-assay potency score (higher = more potent)": 0.237}
{"sequence": "TATTTTGAATCCACTATAGTTA", "sensor-assay potency score (higher = more potent)": -0.411}
{"target": "CBWD3", "assay": "pooled miR-30 sensor sort-seq; sequence = guide strand", "details": "shRNA"}
{"sequence": "TTACATCTTCTTCTGGAACCAG", "sensor-assay potency score (higher = more potent)": 0.201}
{"sequence": "TTATCCAATCCTTTTGATAAGA", "sensor-assay potency score (higher = more potent)": -1.37}
{"sequence": "TATTATCCAATCCTTTTGATAA", "sensor-assay potency score (higher = more potent)": -1.72}
{"sequence": "TTGTCGTTCTTAATTTCTTTAC", "sensor-assay potency score (higher = more potent)": -1.76}
{"sequence": "TTATTATCCAATCCTTTTGATA", "sensor-assay potency score (higher = more potent)": -1.04}
{"sequence": "TACATCTTCTTCTGGAACCAAG", "sensor-assay potency score (higher = more potent)": -0.337}
{"sequence": "TTTATTATCCAATCCTTTTGAT", "sensor-assay potency score (higher = more potent)": -0.0523}
{"sequence": "TCTTCTGGAACCAAGTCTGTTT", "sensor-assay potency score (higher = more potent)": -0.303}
{"sequence": "TTTATGGATCTAATTGTCGTTC", "sensor-assay potency score (higher = more potent)": -0.438}
{"target": "CBX5", "assay": "pooled miR-30 sensor sort-seq; sequence = guide strand", "details": "shRNA"}
{"sequence": "TTAGGAACATTAAATCACCACA", "sensor-assay potency score (higher = more potent)": -0.835}
{"sequence": "TTTTAGATTTGATGTCATCGGC", "sensor-assay potency score (higher = more potent)": -0.344}
{"sequence": "TAGATATTCCACTTGTCCCTTA", "sensor-assay potency score (higher = more potent)": 0.296}
{"sequence": "TTTAGATTTGATGTCATCGGCA", "sensor-assay potency score (higher = more potent)": -0.103}
{"sequence": "TTAGATTTGATGTCATCGGCAC", "sensor-assay potency score (higher = more potent)": 0.364}
{"sequence": "TATACTTTTTCATAAATTCAGA", "sensor-assay potency score (higher = more potent)": -1.38}
{"sequence": "TAAAATGCTATCACAATTTGTG", "sensor-assay potency score (higher = more potent)": -0.0381}
{"sequence": "TTTGATGTCATCGGCACTGTTT", "sensor-assay potency score (higher = more potent)": -0.553}
{"sequence": "TTAAATCACCACAGGAATCTGT", "sensor-assay potency score (higher = more potent)": -0.0279}
{"sequence": "TTACTTTCTGACTTCTCCCTGG", "sensor-assay potency score (higher = more potent)": 0.106}
{"sequence": "TAAATTCAGAAATTAGCTCAGG", "sensor-assay potency score (higher = more potent)": -0.159}
{"sequence": "TCACATTAGCTTCTTTTGCAAG", "sensor-assay potency score (higher = more potent)": -1.01}
{"target": "CBX7", "assay": "pooled miR-30 sensor sort-seq; sequence = guide strand", "details": "shRNA"}
{"sequence": "TTCTTTGAAAGTGACCAGGAAG", "sensor-assay potency score (higher = more potent)": -1.2}
{"sequence": "TAGAGGAGAATGATAATGGTGG", "sensor-assay potency score (higher = more potent)": 0.263}
{"sequence": "TCGTAGGCCATGACGAGGCGGG", "sensor-assay potency score (higher = more potent)": -0.996}
{"sequence": "TAGTTCTTTGAAAGTGACCAGG", "sensor-assay potency score (higher = more potent)": -0.792}
{"sequence": "TCGATGGCTGTGGCTCTCCAGG", "sensor-assay potency score (higher = more potent)": -1.84}
{"sequence": "TCCACTTCACCAGATACTCGAC", "sensor-assay potency score (higher = more potent)": -1.35}
{"sequence": "TTTAACTCCCAGAACCAGCTGC", "sensor-assay potency score (higher = more potent)": 0.312}
{"sequence": "ATACTCGACTTTACCCTTCCGC", "sensor-assay potency score (higher = more potent)": -0.334}
{"sequence": "TACTCGACTTTACCCTTCCGCA", "sensor-assay potency score (higher = more potent)": -1.36}
{"sequence": "TTCCGCACGCGCTTCTTCCGGA", "sensor-assay potency score (higher = more potent)": -0.445}
{"sequence": "ATACATCACACAACTTAGCAGA", "sensor-assay potency score (higher = more potent)": -0.583}
{"sequence": "TGTACTTTGGGGGCCATCCTTT", "sensor-assay potency score (higher = more potent)": -1.24}
